Common to all, as to assay: DAPPL (digital affinity profiling via proximity ligation, sequencing); 10 mM Tris-HCl pH 7.5, 50 mM NaCl, 1 mM DTT, 4% glycerol, room temperature, 30 min; GST-TFs on glutathione beads, 16-mer random dsDNA library, 0.1% formaldehyde crosslink after washing; high values mean tight binding
In assay [1] the target is T1, FEV (Homo sapiens, UniProt Q99581 1-238).
T1 sequence: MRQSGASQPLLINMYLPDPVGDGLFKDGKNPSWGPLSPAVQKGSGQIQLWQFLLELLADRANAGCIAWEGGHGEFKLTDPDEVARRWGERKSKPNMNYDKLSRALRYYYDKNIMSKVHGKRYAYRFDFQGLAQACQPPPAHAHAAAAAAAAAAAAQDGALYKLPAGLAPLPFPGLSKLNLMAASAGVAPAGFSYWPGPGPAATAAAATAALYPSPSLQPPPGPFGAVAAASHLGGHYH
The settings on record: protein: recombinant; tags: N-terminal GST; dsDNA, one strand shown. Put shortly: (§1)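 Each value of binding signal is a hexamer's read frequency for a factor divided by the same hexamer's frequency in the tag-only sample. Barcoded, bead-captured GST fusions of human transcription factors made in yeast were pooled with that sample and incubated with 200 nmole of a random double-stranded 16-mer DNA library in Tris/NaCl/DTT/glycerol buffer at room temperature for 30 min. Washing, 0.1% formaldehyde crosslinking, proximity ligation, PCR and Illumina NextSeq500 sequencing followed.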

Assay [2] has as its target ETV5 (Homo sapiens, UniProt P41161 1-510). The settings on record: protein: recombinant; tags: N-terminal GST; dsDNA, one strand shown. Put shortly:
as §1

For assay [3], the target named is HSF1 (Homo sapiens, UniProt Q00613 1-529). The settings on record: protein: recombinant; tags: N-terminal GST; chain copies: 3; dsDNA, one strand shown. In outline:
as §1

Assay [4] concerns the target T2, SPIC (Homo sapiens, UniProt Q8N5J4 1-248).
T2 sequence: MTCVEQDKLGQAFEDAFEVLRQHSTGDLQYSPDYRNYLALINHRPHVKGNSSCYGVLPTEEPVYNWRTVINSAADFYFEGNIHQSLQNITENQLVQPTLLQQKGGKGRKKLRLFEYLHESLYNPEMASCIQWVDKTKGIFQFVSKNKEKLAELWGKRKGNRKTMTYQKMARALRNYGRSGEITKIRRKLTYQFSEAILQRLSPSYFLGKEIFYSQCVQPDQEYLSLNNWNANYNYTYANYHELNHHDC
To be noted: protein: recombinant; tags: N-terminal GST; dsDNA, one strand shown. Put shortly: as §1

Assay [5] addresses ELF4 (Homo sapiens, UniProt Q99607 1-663). The settings on record: protein: recombinant; tags: N-terminal GST; dsDNA, one strand shown. In outline: as §1
The target of assay [6] is T3, ELK4 (Homo sapiens, UniProt P28324-2 1-405).
T3 sequence: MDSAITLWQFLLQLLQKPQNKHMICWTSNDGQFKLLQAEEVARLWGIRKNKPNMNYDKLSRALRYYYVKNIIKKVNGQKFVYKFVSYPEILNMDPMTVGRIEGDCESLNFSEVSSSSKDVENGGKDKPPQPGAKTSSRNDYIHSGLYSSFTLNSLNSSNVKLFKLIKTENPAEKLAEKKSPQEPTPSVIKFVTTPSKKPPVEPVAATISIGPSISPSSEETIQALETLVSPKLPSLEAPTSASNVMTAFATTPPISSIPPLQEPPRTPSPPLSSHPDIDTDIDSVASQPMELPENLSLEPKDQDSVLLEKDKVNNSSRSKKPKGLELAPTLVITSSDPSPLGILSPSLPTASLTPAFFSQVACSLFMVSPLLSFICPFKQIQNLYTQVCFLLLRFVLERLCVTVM
To be noted: protein: recombinant; tags: N-terminal GST; dsDNA, one strand shown. Put shortly: as §1

Assay [7] addresses T4, ETV2 (Homo sapiens, UniProt O00321 1-342).
T4 sequence: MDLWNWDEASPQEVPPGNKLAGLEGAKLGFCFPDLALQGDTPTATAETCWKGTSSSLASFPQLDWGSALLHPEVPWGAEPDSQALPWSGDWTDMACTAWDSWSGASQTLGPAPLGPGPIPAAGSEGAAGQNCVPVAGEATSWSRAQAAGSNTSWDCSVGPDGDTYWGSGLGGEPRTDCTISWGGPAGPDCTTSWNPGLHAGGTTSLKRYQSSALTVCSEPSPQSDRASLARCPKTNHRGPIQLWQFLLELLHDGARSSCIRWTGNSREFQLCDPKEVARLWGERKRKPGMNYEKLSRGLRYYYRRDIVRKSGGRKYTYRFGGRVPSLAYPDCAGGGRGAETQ
The settings on record: protein: recombinant; tags: N-terminal GST; dsDNA, one strand shown. In outline:
as §1

The target of assay [8] is T5, ELF3 (Homo sapiens, UniProt P78545 1-371).
T5 sequence: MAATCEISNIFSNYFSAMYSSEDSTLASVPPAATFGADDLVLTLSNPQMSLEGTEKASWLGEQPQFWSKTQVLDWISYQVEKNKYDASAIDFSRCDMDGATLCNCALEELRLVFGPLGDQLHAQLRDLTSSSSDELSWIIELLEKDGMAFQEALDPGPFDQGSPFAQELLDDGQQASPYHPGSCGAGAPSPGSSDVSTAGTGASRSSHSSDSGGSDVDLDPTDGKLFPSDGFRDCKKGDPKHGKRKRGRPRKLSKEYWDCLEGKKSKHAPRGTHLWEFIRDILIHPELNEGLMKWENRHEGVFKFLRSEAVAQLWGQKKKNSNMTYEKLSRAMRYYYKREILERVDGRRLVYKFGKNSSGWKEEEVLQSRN
To be noted: protein: recombinant; tags: N-terminal GST; dsDNA, one strand shown. Put shortly: as §1

Assay [9] addresses CRX (Homo sapiens, UniProt O43186 1-299). To be noted: protein: recombinant; tags: N-terminal GST; dsDNA, one strand shown. Put shortly:
as §1

The target in assay [10] is ETV1 (Homo sapiens, UniProt P50549 1-477). The settings on record: protein: recombinant; tags: N-terminal GST; dsDNA, one strand shown. Put shortly: as §1
In assay [11] the target is T6, ERF (Homo sapiens, UniProt P50548 1-548).
T6 sequence: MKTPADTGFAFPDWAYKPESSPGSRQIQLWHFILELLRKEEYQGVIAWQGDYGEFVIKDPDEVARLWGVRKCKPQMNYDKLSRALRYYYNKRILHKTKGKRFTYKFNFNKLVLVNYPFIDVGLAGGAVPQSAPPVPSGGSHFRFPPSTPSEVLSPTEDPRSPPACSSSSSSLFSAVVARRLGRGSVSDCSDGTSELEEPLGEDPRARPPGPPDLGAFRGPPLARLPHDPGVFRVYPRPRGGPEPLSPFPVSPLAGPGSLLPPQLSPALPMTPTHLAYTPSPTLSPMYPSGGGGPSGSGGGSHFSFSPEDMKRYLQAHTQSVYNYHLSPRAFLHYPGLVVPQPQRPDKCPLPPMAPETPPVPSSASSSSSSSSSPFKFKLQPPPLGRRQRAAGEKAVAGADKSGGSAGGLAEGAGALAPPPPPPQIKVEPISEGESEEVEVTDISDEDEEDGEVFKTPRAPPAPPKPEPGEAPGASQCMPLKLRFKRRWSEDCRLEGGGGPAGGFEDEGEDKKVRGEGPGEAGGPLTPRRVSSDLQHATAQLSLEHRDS
To be noted: protein: recombinant; tags: N-terminal GST; dsDNA, one strand shown. In outline: as §1

For assay [12], the target named is T7, ETV3L (Homo sapiens, UniProt Q6ZN32 1-361).
T7 sequence: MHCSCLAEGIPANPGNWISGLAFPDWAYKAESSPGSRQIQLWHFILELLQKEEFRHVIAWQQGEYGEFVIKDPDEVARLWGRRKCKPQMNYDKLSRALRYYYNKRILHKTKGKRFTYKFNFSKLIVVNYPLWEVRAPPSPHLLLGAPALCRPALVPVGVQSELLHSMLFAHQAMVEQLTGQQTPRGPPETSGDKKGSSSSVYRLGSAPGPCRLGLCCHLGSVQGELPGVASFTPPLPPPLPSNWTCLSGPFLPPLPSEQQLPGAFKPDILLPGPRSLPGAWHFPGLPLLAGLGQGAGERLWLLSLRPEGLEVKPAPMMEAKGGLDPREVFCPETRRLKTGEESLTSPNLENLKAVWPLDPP
To be noted: protein: recombinant; tags: N-terminal GST; dsDNA, one strand shown. Put shortly:
as §1

Assay [13] deals with T8, ETS2 (Homo sapiens, UniProt P15036 1-469).
T8 sequence: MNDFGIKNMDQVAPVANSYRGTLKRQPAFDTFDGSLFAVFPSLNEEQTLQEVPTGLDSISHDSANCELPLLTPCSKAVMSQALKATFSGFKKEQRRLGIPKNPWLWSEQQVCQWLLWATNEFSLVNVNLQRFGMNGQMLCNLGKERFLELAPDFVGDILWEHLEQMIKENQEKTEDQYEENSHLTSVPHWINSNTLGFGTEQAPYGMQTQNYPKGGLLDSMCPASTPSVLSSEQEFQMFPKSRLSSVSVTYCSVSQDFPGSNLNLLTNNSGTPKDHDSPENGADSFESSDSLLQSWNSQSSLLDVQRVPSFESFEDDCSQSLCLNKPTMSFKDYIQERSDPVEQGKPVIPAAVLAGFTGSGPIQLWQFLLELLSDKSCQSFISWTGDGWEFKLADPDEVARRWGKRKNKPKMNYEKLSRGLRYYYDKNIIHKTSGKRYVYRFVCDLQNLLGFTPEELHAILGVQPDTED
To be noted: protein: recombinant; tags: N-terminal GST; dsDNA, one strand shown. Put shortly:
as §1

In assay [14] the target is T9, SPDEF (Homo sapiens, UniProt O95238 1-335).
T9 sequence: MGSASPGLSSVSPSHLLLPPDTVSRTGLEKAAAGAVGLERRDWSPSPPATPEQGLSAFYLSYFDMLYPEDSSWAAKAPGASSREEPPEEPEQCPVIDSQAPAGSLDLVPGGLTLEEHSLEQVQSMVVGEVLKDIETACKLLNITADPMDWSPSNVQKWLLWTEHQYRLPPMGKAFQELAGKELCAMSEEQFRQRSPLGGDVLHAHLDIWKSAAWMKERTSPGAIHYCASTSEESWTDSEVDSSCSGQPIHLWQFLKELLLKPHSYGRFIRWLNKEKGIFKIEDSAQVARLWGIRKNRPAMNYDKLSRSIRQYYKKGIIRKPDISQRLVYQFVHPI
The settings on record: protein: recombinant; tags: N-terminal GST; dsDNA, one strand shown. Put shortly:
as §1

Assay [15] deals with T10, ETV7 (Homo sapiens, UniProt Q9Y603 1-341).
T10 sequence: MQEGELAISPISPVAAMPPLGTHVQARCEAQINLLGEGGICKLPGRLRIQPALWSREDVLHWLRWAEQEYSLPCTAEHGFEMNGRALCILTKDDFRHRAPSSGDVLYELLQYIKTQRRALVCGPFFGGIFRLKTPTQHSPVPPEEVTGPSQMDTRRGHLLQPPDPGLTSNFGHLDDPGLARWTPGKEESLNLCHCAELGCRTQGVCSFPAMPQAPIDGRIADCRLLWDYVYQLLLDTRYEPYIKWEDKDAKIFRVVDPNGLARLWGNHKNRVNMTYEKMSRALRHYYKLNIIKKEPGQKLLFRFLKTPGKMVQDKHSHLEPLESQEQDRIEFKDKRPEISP
To be noted: protein: recombinant; tags: N-terminal GST; dsDNA, one strand shown. Put shortly:
as §1

Assay [16] concerns the target T11, ELF5 (Homo sapiens, UniProt Q9UKW6-2 1-255).
T11 sequence: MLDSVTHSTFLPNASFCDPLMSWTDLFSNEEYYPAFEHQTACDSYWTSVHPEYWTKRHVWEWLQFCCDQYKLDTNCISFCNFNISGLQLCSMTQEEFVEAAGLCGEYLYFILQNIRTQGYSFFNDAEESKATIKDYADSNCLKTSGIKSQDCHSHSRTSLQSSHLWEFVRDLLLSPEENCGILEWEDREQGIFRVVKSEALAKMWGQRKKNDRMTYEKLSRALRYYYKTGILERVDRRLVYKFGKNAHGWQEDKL
The settings on record: protein: recombinant; tags: N-terminal GST; dsDNA, one strand shown. Put shortly: as §1

Assay [17] concerns the target T12, ETV3 (Homo sapiens, UniProt P41162-2 1-143).
T12 sequence: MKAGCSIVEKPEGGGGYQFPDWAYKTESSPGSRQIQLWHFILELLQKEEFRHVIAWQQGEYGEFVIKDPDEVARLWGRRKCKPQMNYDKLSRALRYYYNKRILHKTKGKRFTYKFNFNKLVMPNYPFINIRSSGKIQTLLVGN
To be noted: protein: recombinant; tags: N-terminal GST; dsDNA, one strand shown. In outline:
as §1

Assay [18] concerns the target ETV6 (Homo sapiens, UniProt P41212 1-452). To be noted: protein: recombinant; tags: N-terminal GST; dsDNA, one strand shown. Put shortly:
as §1

ELF4, sequence (Q99607 whole entry): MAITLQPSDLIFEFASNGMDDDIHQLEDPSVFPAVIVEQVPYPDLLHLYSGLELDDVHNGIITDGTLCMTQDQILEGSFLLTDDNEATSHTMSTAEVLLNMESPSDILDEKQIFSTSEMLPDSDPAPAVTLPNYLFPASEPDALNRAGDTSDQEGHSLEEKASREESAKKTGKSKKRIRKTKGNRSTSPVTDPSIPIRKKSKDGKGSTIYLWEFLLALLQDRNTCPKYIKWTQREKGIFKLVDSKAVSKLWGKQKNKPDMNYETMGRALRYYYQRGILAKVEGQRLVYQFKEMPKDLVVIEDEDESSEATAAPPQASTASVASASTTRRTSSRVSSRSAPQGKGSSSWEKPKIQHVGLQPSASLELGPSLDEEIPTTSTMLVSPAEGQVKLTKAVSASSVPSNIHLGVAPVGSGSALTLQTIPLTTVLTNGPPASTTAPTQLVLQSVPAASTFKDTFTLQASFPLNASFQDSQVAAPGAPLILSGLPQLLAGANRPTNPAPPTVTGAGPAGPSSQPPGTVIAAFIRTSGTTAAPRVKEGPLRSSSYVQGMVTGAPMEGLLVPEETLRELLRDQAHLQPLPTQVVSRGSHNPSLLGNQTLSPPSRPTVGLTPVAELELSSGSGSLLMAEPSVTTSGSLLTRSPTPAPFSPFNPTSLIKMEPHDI
HSF1, sequence (Q00613 whole entry): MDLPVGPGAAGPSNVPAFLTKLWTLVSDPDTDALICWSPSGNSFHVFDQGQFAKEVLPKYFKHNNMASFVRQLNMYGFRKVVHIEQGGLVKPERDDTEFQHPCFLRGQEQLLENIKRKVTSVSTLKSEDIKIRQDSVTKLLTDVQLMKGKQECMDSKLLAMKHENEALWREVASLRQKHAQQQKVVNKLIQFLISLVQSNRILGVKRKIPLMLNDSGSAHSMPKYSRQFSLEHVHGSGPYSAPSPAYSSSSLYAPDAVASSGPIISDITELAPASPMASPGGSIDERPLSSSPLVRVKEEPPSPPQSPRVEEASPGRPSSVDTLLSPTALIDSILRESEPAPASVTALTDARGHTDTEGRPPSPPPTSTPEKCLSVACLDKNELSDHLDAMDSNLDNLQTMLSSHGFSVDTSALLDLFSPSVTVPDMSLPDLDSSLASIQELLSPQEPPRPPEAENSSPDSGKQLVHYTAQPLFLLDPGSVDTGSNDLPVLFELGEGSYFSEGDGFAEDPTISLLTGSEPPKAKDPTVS
ETV6, sequence (P41212 whole entry): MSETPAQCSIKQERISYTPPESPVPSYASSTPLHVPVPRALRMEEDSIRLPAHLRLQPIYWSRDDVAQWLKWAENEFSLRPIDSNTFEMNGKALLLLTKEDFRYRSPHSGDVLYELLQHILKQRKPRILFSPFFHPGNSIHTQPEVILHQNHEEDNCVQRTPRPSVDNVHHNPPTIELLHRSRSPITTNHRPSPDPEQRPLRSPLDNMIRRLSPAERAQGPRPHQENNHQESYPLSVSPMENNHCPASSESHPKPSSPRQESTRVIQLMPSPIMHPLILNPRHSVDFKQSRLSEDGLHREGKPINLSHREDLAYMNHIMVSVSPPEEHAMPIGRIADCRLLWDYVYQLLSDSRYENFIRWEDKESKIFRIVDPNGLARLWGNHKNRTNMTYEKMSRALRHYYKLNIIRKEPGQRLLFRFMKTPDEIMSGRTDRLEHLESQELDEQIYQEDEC
ETV1, sequence (P50549 whole entry): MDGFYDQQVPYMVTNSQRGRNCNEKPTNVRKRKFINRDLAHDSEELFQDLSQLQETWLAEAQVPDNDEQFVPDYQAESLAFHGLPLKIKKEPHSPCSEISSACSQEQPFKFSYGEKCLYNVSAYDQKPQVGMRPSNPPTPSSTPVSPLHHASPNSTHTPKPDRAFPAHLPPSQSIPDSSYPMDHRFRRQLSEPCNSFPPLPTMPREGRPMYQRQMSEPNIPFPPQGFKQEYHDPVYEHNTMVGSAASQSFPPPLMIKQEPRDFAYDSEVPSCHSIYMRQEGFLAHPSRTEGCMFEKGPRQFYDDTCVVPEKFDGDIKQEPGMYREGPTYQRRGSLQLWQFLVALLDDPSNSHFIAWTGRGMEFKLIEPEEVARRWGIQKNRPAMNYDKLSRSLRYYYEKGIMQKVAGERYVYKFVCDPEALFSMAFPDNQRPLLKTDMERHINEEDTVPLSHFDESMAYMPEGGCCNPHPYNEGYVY
CRX, sequence (O43186 whole entry): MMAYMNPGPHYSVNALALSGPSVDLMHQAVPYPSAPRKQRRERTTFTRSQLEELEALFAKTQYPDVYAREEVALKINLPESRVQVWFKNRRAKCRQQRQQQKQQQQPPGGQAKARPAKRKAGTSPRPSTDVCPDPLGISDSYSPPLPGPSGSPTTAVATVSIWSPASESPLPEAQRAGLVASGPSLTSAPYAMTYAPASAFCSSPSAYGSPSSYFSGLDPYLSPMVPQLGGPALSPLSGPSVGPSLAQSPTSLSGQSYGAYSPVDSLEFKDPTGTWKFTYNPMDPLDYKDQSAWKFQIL
ETV5, sequence (P41161 whole entry): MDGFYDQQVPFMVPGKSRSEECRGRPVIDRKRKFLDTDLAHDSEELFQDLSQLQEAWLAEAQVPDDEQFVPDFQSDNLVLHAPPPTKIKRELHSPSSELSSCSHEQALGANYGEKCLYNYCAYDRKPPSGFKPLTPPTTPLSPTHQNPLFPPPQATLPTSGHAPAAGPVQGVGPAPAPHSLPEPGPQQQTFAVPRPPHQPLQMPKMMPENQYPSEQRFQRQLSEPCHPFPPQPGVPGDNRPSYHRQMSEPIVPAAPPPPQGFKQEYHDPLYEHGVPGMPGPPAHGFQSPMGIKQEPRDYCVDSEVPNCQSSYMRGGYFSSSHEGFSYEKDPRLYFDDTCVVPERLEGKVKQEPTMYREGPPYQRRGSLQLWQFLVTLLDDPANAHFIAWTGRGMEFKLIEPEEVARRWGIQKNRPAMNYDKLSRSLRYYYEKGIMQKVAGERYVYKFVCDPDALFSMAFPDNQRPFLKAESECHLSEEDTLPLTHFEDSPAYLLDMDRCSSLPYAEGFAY

For CCCTCG, the binding signal in [1] is 1.19 fold enrichment (6-mer frequency, TF over GST control); in assay [2], 1.19 fold enrichment (6-mer frequency, TF over GST control); in assay [3], 1.22 fold enrichment (6-mer frequency, TF over GST control); in assay [4] it was 1.25 fold enrichment (6-mer frequency, TF over GST control); in [5], 1.36 fold enrichment (6-mer frequency, TF over GST control); in [6], 1.36 fold enrichment (6-mer frequency, TF over GST control). The binding signal was 1.25 fold enrichment (6-mer frequency, TF over GST control) in assay [7]; 1.17 fold enrichment (6-mer frequency, TF over GST control) in assay [8]; 1.06 fold enrichment (6-mer frequency, TF over GST control) in assay [9]; 1.25 fold enrichment (6-mer frequency, TF over GST control) in assay [10]; 1.24 fold enrichment (6-mer frequency, TF over GST control) in assay [11]; 1.24 fold enrichment (6-mer frequency, TF over GST control) in assay [12]. In addition, the binding signal was 1.29 fold enrichment (6-mer frequency, TF over GST control) in assay [13]; 1.23 fold enrichment (6-mer frequency, TF over GST control) in assay [14]; 1.3 fold enrichment (6-mer frequency, TF over GST control) in [15]; 1.19 fold enrichment (6-mer frequency, TF over GST control) in assay [16]; 1.16 fold enrichment (6-mer frequency, TF over GST control) in assay [17]; 1.18 fold enrichment (6-mer frequency, TF over GST control) in assay [18].

The record behind these values is article PMC7862700, “An all-to-all approach to the identification of sequence-specific readers for epigenetic DNA modifications on cytosine”.
